KCNQ2 pot – potentiators of rat KCNQ2 potassium channel. 310,000 compounds, 0.54% hits. CHO-K1 KCNQ2, FluxOR thallium flux fluorescence; hits give high values. B-score at 10 µM;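 active = fluorescence ratio B-score at least 3 SD of library B-scores, with initial fluorescence B-score within 3 of them, cut at about 5.3 in these data; same plate scores as AID 2156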;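 also: B-score of peak minus minimum over baseline fluorescence ratio after K+ and Tl+ stimulus; positive B-score means potentiation of KCNQ2 with more thallium influx and brighter signal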
KCNQ2 inh – rat KCNQ2 potassium channel inhibitors, primary screen, cell-based, CHO-K1, FluxOR thallium flux, B-score; 310,000 compounds, 1.1% hits; Potassium voltage-gated channel subfamily KQT member 2 (Rattus norvegicus), O88943; 20 min; hits give low values; B-score at 10 µM; AID 2156, 2009;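 active = fluorescence ratio B-score at most minus 3 library SDs, with starting brightness B-score within 2 library SDs, cut at about -5.5 in these data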
Numbers stand for hits; . = inactive; / = not tested or not shown. Shown are actives, neighbours in structure and some others; about 1.6% of the full set was active somewhere.

SMILES	KCNQ2 pot	KCNQ2 inh
CCC(NC(=O)c1ccc2nc(Cc3ccc(OC)cc3)oc2c1)c1ccncc1 (stereo not given)	.	.
COc1ccccc1NC(=O)COc1ccccc1C(=O)c1cnn(-c2ccccc2)c1	.	-6.05
CCOC(=O)CNC(=O)CSc1nnc(Cn2cnc3ccccc32)n1C	.	.
COc1ccc(C(=O)NC(Cc2c[nH]c3ccccc23)C(=O)O)cc1 (stereo not given)	/	.
O=C(CCN1CCc2ccccc2C(c2ccccc2)C1)c1ccc2c(c1)OCCO2 (stereo not given)	/	.
CC(C)(C)OC(=O)NCCc1nnc(SCc2c(Cl)cccc2Cl)o1	/	.
CC(C)CNC(=O)c1c2c(nc3ccccc13)-c1ccccc1CC2	/	.
CCCCCCN1CC(=O)N2Cc3[nH]c4ccccc4c3C[C@H]2C1=O	.	-6.93
Cn1c(=O)c([N+](=O)[O-])c(Cl)c2ccccc21	.	-6.15
Nc1ccc(C(=O)NC23CC4CC(CC(C4)C2)C3)cc1	.	.
Cc1ccc(C)c(N2CCN(S(=O)(=O)c3c(C(=O)N4CCCCC4)c(C)n(C)c3C)CC2)c1	/	.
O=C(CSc1nc2ccccc2nc1N1CCCCC1)N1CCN(c2ccccc2)CC1	.	-7.69
CN1CCN(S(=O)(=O)c2cccc(C(=O)Nc3ccccc3N3CCCCC3)c2)CC1	.	-6
CCCC(=O)N1c2ccccc2C(=C2SC(C(=O)OC)=C(C(=O)OC)S2)C(=S)C1(C)C	.	-7.9
COc1ccc(-c2cc3ccccc3s2)cc1[C@H]1[C@H]2C=CC[C@@H](C)[C@@H]2C(=O)N1Cc1ccccc1	/	.
Cc1cc(C)cc(NC(=O)C(OC(=O)C2=COCCO2)c2ccccc2)c1 (stereo not given)	.	-6.6
Cc1c(OCC(=O)NC2CCN(Cc3ccccc3)CC2)ccc2c3c(c(=O)oc12)CCC3	.	.
O=C(NC1CCN(Cc2ccccc2)CC1)c1ccccc1OCc1ccccc1	/	.
CCn1ncc(/C=N/NC(=O)c2ccc3c(c2)OCO3)c1C	/	.
CC(C)(C)C(Cn1ccnc1)NC(=O)c1ccc2nc(C3CC3)oc2c1 (stereo not given)	/	.
Cc1ccc(S(=O)(=O)N(CC(=O)N2CCOCC2)c2ccc(C(C)C)cc2)cc1	/	.
O=[N+]([O-])c1cccc(-n2cccc2/C=N/Nc2nc(N3CCCCC3)nc(N3CCCCC3)n2)c1	/	.
O=C(Cc1cccc2ccccc12)Nc1ccc(O)cc1C(=O)O	/	.
CCCN(C(=O)COC(=O)c1[nH]c(C)c(C(=O)OC)c1C)c1c(N)n(Cc2ccccc2)c(=O)[nH]c1=O	.	.
CCOC(=O)c1c(C)[nH]c(C(=O)OCC(=O)Nc2cccnc2Cl)c1C	.	.
SMILES	KCNQ2 pot	KCNQ2 inh
O=C(Cc1c[nH]c2ccccc12)Nc1ccc(N2CCOCC2)cc1	.	.
COCCn1c(=O)[nH]c2cc(C(=O)N3CCN(c4cccc(C)c4C)CC3)ccc2c1=O	.	.
O=[N+]([O-])c1nn(-c2ccc3c(c2)OCCO3)n(O)c1=NC1CCCCC1	.	.
CCN(CC)S(=O)(=O)c1cc(-c2nnc(-c3ccc(Br)cc3)o2)ccc1Br	.	-6.98
C=CCN(c1ccccc1OC)S(=O)(=O)c1cccc(C(=O)OCC(=O)c2c[nH]c3ccccc23)c1	6.7	.
CCOc1ccc(N(CC(=O)Nc2cc(Cl)ccc2C)S(C)(=O)=O)cc1	/	.
Cc1nc(N)sc1-c1csc(Nc2ccccn2)n1	6.8	.
N#CCC(=O)c1sccc1-n1cccc1	.	.
COC(=O)c1ccccc1NC(=O)c1ccccc1N(C)S(=O)(=O)c1ccccc1	/	.
CCCCOC(=O)n1c(=S)oc2cc(Cl)ccc21	.	.
CCN(CC)CCCNC(=O)c1ccc(N2CCCCC2)c(NS(=O)(=O)c2ccc(C)cc2)c1	/	.
Cc1cc(Br)ccc1NC(=O)CN(C)C(=O)c1cc([N+](=O)[O-])ccc1N1CCOCC1	.	-6.5
Cc1cnc(CN(C)Cc2c(C(=O)N3CCc4ccccc4C3)nc3ccc(Cl)cn23)[nH]1	/	.
C=C(C)c1cccc(C(C)(C)NC(=O)Nc2nnc(C(C)C)s2)c1	.	-7.84
O=C(COC(=O)C1C2CC3OC(=O)C1C3C2)Nc1cccc(Cl)c1 (stereo not given)	/	.
Cc1c(O)nc(SCC(=O)Nc2ccc3c4c(cccc24)CC3)n(-c2ccccc2)c1=O	12	.
COc1cccc(-c2cc(C(=O)N3CCN(c4ncccn4)CC3)c3ccccc3n2)c1	/	.
CC1CCCCN1CCNS(=O)(=O)c1ccc2c(c1)oc(=O)n2C (stereo not given)	.	.
